# An excerpt weighted towards active compounds, which were near 4% of everything screened.
# TWEAK Fn14 block = blocks TWEAK-Fn14 interaction in a reporter cell assay. TWEAK-stimulated Fn14 reporter cells, luciferase luminescence, 8 h. inhibition, % at 10 µM. 2% of 360,000 active. AID 1159606; in the data active = inhibition above about 50%
# Peg3 prom inh = reduces Peg3 promoter-driven luciferase expression in HeLa | HeLa PEG-Prom luciferase reporter, luminescence, overnight | inhibition, % at 20 µM | 1.7% of 360,000 active | AID 588405;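 active = inhibition of at least 50% at 20 µM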
# HIF-2a inh = inhibitors of HIF-2a; 786-0 RCC cells HIF-2a reporter, luciferase luminescence, overnight; inhibition, % at 18.8 µM; 0.72% of 360,000 active;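 active = inhibition of the luminescence signal of 40% or more relative to plate controls, in a single-dose primary screen at 18.75 µM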
# LMP1 NFkB inh = Epstein-Barr LMP1 NF-kappaB reporter inhibition. inhibition, % at 12.5 µM. LMP1-induced NF-kappaB luciferase reporter cells, luminescence. 0.69% of 350,000 active; in the data active = inhibition above about 41%;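 note: 0% = neutral control wells and 100% = reference inhibitor control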
# TROY NFkB inh = blocks TROY-dependent signaling in reporter cells; inhibition, % at 10 µM; 0.98% of 360,000 active; AID 1347056; Q293 LMP1-TROYcd NF-kB luciferase reporter, 4 h;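 active = compounds whose plate-normalised and pattern-corrected inhibition of the luciferase reporter signal at the single screening dose is 50% or more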
# MITF TRPM1 inh = inhibitors of MITF-driven TRPM1 promoter in melanoma cells; inhibition, % at 12.5 µM; SK-MEL-5 TRPM1 promoter luciferase, 24 h; 0.83% of 330,000 active; AID 488899;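 active = mean inhibition across replicates of 60% or more, whatever share of single replicates reaches that level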
# * marks the source's active call; other numbers are inactive results; x = no result given.
SMILES,TWEAK Fn14 block,Peg3 prom inh,HIF-2a inh,LMP1 NFkB inh,TROY NFkB inh,MITF TRPM1 inh
Cc1cc(C(=O)OCC(=O)NC2CCCC(C)C2C)c(C)o1 (stereo not given),6.8,-5.1,-0.8,4.1,13.6,2.5
COc1ccc2cc3cc(C(=O)NCCN4CCN(c5ccccc5F)CC4)oc3nc2c1,67.2*,44.3,-2.3,20.7,59.8*,44.8
Cc1ccc(S(=O)(=O)Nc2cccc3ncccc23)s1,107.7*,102.6*,80.5*,17.0,85.1*,99.6*
CN1C(=O)Nc2cccc3cccc1c23,18.1,10.9,-0.7,-2.7,20.3,18.3
COc1ccc(-c2coc3c(C(=O)Nc4cc(OC)c(OC)c(OC)c4)cccc23)c(C)c1,92.6*,33.8,-10.6,x,63.4*,x
Cc1cc(C(=O)COC(=O)c2ccc[nH]c2=O)c(C)n1-c1ccccc1,58.4*,-12.8,43.8*,47.0*,71.1*,-26.0
CCOC(=O)Nc1ccc2c(c1)N(C(=O)N1CCN(C)CC1)c1ccccc1S2,-10.7,13.8,3.6,-4.3,6.4,13.7
COc1ccc2c(-c3ccc(OCCN4CCCCC4)cc3)c(-c3ccccc3OC)sc2c1,-20.6,92.1*,-8.0,-46.9,-1.7,19.8
C[C@]12c3[nH]c4ccc(Cl)cc4c3CCN1C(=O)[C@@H](CC(=O)NCC13CC4CC(CC(C4)C1)C3)C[C@@H]2C(=O)N1CCOCC1,42.0,26.8,-47.2,-2.5,38.8,16.7
O=C(NCC1CCCO1)c1cc2c([nH]c3ccccc32)c(-c2cccc(Cl)c2)n1 (stereo not given),56.1*,52.6*,-22.1,-6.1,27.4,x
CCOc1ccc(-c2[nH]ncc2-c2ccc(Cl)cc2)c(O)c1,-1.0,55.2*,5.5,3.0,-4.2,4.9
CC(O)CNc1nc2sc3c(c2c(=O)n1CCc1ccccc1)CCCCC3 (stereo not given),-46.3,-84.8,-163.9,-10.6,-16.6,-33.3
CC(C)=CCSc1nnc([C@@H](NC(=O)OC(C)(C)C)C(C)C)o1,-2.5,1.9,6.3,0.1,-3.9,-4.8
S=C1NCN(CCc2ccccc2)CN1Cc1ccccc1,95.8*,4.2,18.6,-15.9,13.2,3.1
CC1C/C(=C\c2cccnc2)C(=O)/C(=C/c2cccnc2)C1 (stereo not given),102.9*,107.3*,93.0*,91.9*,52.0*,97.5*
Cc1ccc2[nH]c3c(c2c1)CCCC3NCCO (stereo not given),5.2,51.6*,12.8,0.6,4.5,-6.1
Cc1ccc2[nH]c3c(NCc4ccco4)ncnc3c2c1,44.3,-229.1,-285.6,4.3,-21.3,-11.0
Nc1nc2c(ncn2[C@@H]2O[C@H](CNS(=O)(=O)c3cccnc3)[C@@H](O)[C@H]2O)c(=O)[nH]1,16.1,-2.4,8.8,x,-11.0,x
CCOC(=O)CNC(=O)CSc1ccc(-c2nc3ccccc3[nH]2)cn1,14.4,-8.0,9.2,-8.3,-0.3,-13.7
C(=N\Nc1nc2ccccc2[nH]1)/c1cccc2nccnc12,3.5,-19.6,-98.0,47.0*,-19.3,-9.2
N#Cc1ccccc1CSc1ccc(-c2nc3ccccc3[nH]2)cn1,59.2*,-141.0,-265.9,-9.8,58.9*,-33.8
Cc1ccc(CNC(=O)CN(c2ccc(Cl)cc2)S(C)(=O)=O)cc1,-22.5,-51.8,-86.9,-6.9,-36.3,-23.1
COc1ccc(C(CCNCc2ccc(N(C)C)cc2)c2ccccc2OC)cc1 (stereo not given),2.2,59.7*,17.7,5.6,5.2,-0.5
Cc1noc(C)c1S(=O)(=O)NC(=O)C1(C)CCN1C(=O)C1(c2ccc(Cl)cc2)CC1 (stereo not given),-3.1,5.0,11.3,x,10.5,x
COc1ccc2cc(C(N)=O)c(=Nc3ccccc3)oc2c1,72.3*,-231.1,-138.7,9.9,13.9,-101.2
SMILES,TWEAK Fn14 block,Peg3 prom inh,HIF-2a inh,LMP1 NFkB inh,TROY NFkB inh,MITF TRPM1 inh
Cc1ccc(S(=O)(=O)N2[C@H](CC(=O)c3ccc(Cl)c(Cl)c3)OC[C@@H]2C)cc1,x,x,-44.5,x,x,x
Cc1ccnc(NC(c2ccccc2)c2ccc3cccnc3c2O)c1 (stereo not given),-21.6,20.6,15.6,13.9,-6.4,30.7
O=C(CCSc1ccc(Cl)cc1)N1CCN(S(=O)(=O)c2ccccc2)CC1,-16.4,24.4,5.8,-0.9,19.3,6.7
C=C(C)Cn1c2ccc(NC(=S)NCc3ccccc3F)cc2c(=O)n1C,-18.8,-22.2,-10.8,x,10.4,x
CC[C@]12c3[nH]c4ccc(Cl)cc4c3CCN1C(=O)[C@@H](CC(=O)NCC13CC4CC(CC(C4)C1)C3)C[C@@H]2C(=O)N1CCN(C(=O)C2CC2)CC1,43.7,55.5*,-64.9,3.6,38.0,26.6
O=c1[nH]c(SCc2ccc(OC(F)(F)F)cc2)nc2c1CCC2,-19.0,2.2,-12.5,x,-18.7,x
CCC(=O)Nc1sc2c(c1C(N)=O)CCN(C(C)=O)C2,-14.1,4.3,11.1,-8.4,-1.6,x
Clc1ccc(OCc2nnc3n2N=C(c2ccc4c(c2)OCCO4)CS3)c(Cl)c1,52.9*,-1.6,10.6,12.4,60.0*,3.0
COc1ccc(OC)c2c1sc(=NC(=O)c1ccco1)n2C,-30.4,-0.7,-14.5,52.8*,-13.2,4.2
O=C1C(=Cc2ccccc2Cl)CCc2ccccc21,57.6*,-271.7,-231.1,x,18.8,x
COc1ccc2nc(SCC(=O)Nc3ccc4c(c3)OCCO4)[nH]c2c1,89.1*,-4.2,7.6,13.8,69.3*,7.1
CN(C)CCN=Cc1c(O)n(Cc2ccccc2)c(=O)c2ccccc12,-11.5,6.9,4.9,-6.8,7.7,-1.3
CC1(C)CC2CC(C)(CN2/C=C2/CCCCC2=O)C1 (stereo not given),7.3,9.1,14.3,1.6,11.0,3.4
Cc1csc(NC(=O)c2cccnc2)n1,82.6*,-51.2,-113.9,-5.6,-18.5,-12.6
COc1ccccc1N1CCN(C(=O)c2cccc(S(=O)(=O)N3c4ccccc4CC3C)c2)CC1 (stereo not given),23.2,78.0*,11.2,8.5,27.7,7.0
COc1cc(OC)c(OC)cc1/C=C/C(=O)OCC(=O)Nc1c(C)n(C)n(-c2ccccc2)c1=O,3.9,-3.8,-13.0,5.1,10.3,-6.9
COc1ccc(-c2nc(-c3ccncc3)no2)c(OC)c1,56.4*,-140.8,-85.5,-9.8,17.2,-6.7
Oc1ccc(-c2cnns2)c(O)c1,63.0*,-2.3,9.6,-2.8,-22.9,2.7
O=C(N/N=C\c1cc(Br)ccc1O)c1ccc(S(=O)(=O)N2CCCCC2)cc1,35.7,28.7,14.3,15.5,26.0,74.3*
S=C1NC[C@H](c2ccccc2)N1CCCCC1CCCCC1,-10.4,-1.6,3.4,-4.9,-9.8,0.6
CCN1C(N(C)CCc2c[nH]c3ccccc23)=N[C@@H](c2cccc(C(F)(F)F)c2)C(C(=O)OC)=C1C,-8.9,111.1*,7.3,-1.2,-21.3,-5.7
